In the library only some 1.9% were active in any assay of this set; here they are far more common.
F-actin modifier: modifiers of cytoskeleton assembly; HUVEC TNFa F-actin phalloidin imaging, high content; inhibition, % at 2 µM; 91,000 compounds, 0.18% hits; AID 836;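 active = inhibition above the batch mean plus 3 SD and confirmed as a hit by visual image inspection, cut at about 30% in these data, passing the limit was not always enough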
Candida biofilm: kills Candida albicans biofilms. C. albicans biofilm + clotrimazole, Alamar Blue. inhibition, % at 6 µM. 85,000 compounds, 0.14% hits;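 active = inhibition above 20%; inactive = inhibition below 20%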;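 note: preformed 24 hr biofilms exposed to compound for 48 hr; 0% = biofilm without compound and 100% = blank killed by clotrimazole plus chlorhexidine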
Measles CPE: protection of cells from measles virus; Measles virus-infected cells, CPE protection, absorbance; protection (pct of control), % at 4 µM; 140,000 compounds, 1.5% hits; in the data active = protection mostly above about 24%, no sharp cut-off; inactive = mostly below about 26%
sEH inh: soluble epoxide hydrolase (human) inhibition; inhibition, % at 2 µM; 91,000 compounds, 0.34% hits; P34913; AID 707; recombinant human sEH enzymatic activity assay; in the data active = inhibition above about 80%
Target sequence (P34913 whole entry, looked up): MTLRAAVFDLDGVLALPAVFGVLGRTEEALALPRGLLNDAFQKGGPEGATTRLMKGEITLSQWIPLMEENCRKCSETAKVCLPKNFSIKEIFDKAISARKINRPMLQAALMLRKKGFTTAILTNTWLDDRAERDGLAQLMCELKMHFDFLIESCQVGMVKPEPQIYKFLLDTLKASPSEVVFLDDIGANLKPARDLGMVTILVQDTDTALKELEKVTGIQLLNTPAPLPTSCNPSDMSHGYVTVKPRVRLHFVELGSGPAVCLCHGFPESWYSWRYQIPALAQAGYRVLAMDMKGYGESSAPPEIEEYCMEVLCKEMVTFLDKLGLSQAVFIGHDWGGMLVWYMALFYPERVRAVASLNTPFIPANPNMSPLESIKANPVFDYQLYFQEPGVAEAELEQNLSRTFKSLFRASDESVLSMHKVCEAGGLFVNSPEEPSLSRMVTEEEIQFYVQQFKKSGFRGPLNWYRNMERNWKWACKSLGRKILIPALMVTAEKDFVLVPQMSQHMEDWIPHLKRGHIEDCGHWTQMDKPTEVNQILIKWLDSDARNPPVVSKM
sEH activator: activators of human soluble epoxide hydrolase; activation, % at 2 µM; 91,000 compounds, 0.04% hits; P34913; AID 717; purified human sEH enzymatic activity, activator screen; in the data active = activation above about 37%
The depositor's hits bear a star; x = no result given.

SMILES	F-actin modifier	Candida biofilm	Measles CPE	sEH inh	sEH activator
O=C(c1ccc2snnc2c1)N1CCOCC1	11.1	3.1	29.0	-11.8	11.2
N#CCOc1nc(N2CCCC2)nc(N2CCCC2)n1	3.0	1.4	11.9	8.3	-5.3
CCn1c(SCC(=O)Nc2cc(C)on2)nnc1-c1ccco1	0.9	5.0	34.7*	11.6	-13.7
CNC(=O)CC(C(=O)O)c1ccc(OCC(C)C)cc1 (stereo unspecified)	-26.8	9.9	11.7	9.3	-5.8
CN(C)CCOc1ccccc1Cc1ccccc1	x	6.7	44.0*	x	x
NCc1cccc(-n2cccn2)c1	-13.4	3.8	22.5	4.0	-3.4
Cc1ccc(NC(=O)CCC(=O)NNC(=O)c2ccco2)c(C)c1	-2.3	x	25.3*	-2.4	6.8
COc1cccc(/C=N/N2CCN(c3ccccc3OC)CC2)c1	-10.9	x	49.0*	0.3	-1.4
C=CCn1c(SCC(=O)N2CC(=O)Nc3ccccc32)nc2scc(-c3cccs3)c2c1=O	4.9	2.2	80.5*	x	x
C=CCc1c(OC)ccc2ccc(=O)oc12	-3.5	x	35.9*	-8.2	8.0
CCOc1c2ccc(C(=O)NCc3ccc(C(F)(F)F)cc3C(F)(F)F)cc2nn1C	-21.3	x	1.1	14.9	-13.9
CC(=O)c1nc(N2C(=O)CC(Cc3cccc(C)c3)C2=O)sc1C (stereo unspecified)	-33.0	x	42.8*	3.7	-0.9
COc1ccc(N2C(=O)[C@@H]3Cc4ccccc4CN3C2=O)cc1	16.8	5.1	31.5*	-4.3	6.4
CCC(=O)Nc1ccc(S(=O)(=O)Nc2ccc(Cl)nn2)cc1	x	x	4.0	x	x
Cc1cccc(C(C)C)c1NC(=O)c1ccc(CN(c2ccccc2)S(=O)(=O)c2ccccc2)cc1	x	x	9.3	x	x
COC(=O)c1cc2c(s1)-c1ccccc1OC2	2.8	1.1	17.4	-38.5	44.5*
N#Cc1nc(-c2ccco2)oc1N1CCC(Cc2ccccc2)CC1	-5.3	2.6	7.0	-18.9	19.5
Cc1cc(C(=O)NN=C2C3CC4CC(C3)CC2C4)c2ccccc2n1	-46.7	x	0.4	-16.4	14.1
Cc1cnc(C(=O)NCCc2ccc(S(=O)(=O)NC(=O)NC3CCCCC3)cc2)cn1	x	12.2	84.4*	x	x
O=C(CSc1nc2ccccc2o1)Nc1ccc(Cl)cc1	-3.0	4.2	26.4*	-2.5	1.5
COc1cc(C(=O)Nc2ccc(Br)cc2C(=O)c2cc(OC)c(OC)c(OC)c2)cc(OC)c1OC	15.4	x	1.3	-8.2	6.0
O=c1nc2ccccc2c(NS(=O)(=O)c2ccccc2)n1-c1ccccc1	-13.7	x	3.6	6.7	-4.8
O=C(NCCCn1ccnc1)Nc1cccc2ccccc12	-13.2	-0.5	25.9*	-0.8	4.7
Cc1ccc(S(=O)(=O)NC(C(=O)Oc2ccc3c(C(F)(F)F)cc(=O)oc3c2)c2ccccc2)cc1 (stereo unspecified)	x	x	10.2	x	x
COC(=O)c1cc(OC)c(OC)cc1NC(=O)c1oc2ccccc2c1C	32.2*	2.0	x	13.4	-13.9
SMILES	F-actin modifier	Candida biofilm	Measles CPE	sEH inh	sEH activator
O=C(Nc1ccc(Cl)c(Cl)c1)Nc1nnc(CC2=CCCCC2)s1	x	x	0.8	x	x
Cc1cc(C)cc(NS(=O)(=O)c2ccc(NC(=O)C3CCCCC3C(=O)O)cc2)c1 (stereo unspecified)	x	x	7.0	x	x
CCC(CC)NC(=O)COC(=O)c1ccc(OCC(=O)Nc2ccccc2OC)c(OC)c1	8.4	x	13.6	83.3*	-83.0
S=C(NCCC(c1ccccc1)c1ccccc1)Nc1ccc(Cl)cc1	13.6	x	47.6*	47.2	-46.1
Cc1oc(-c2ccccc2F)nc1CN1CCC(C(=O)NC2CCCc3ccccc32)CC1 (stereo unspecified)	-13.9	x	4.3	x	x
NNC(=O)c1cccc(COc2cccc(Br)c2)c1	-10.4	x	1.2	81.9*	-80.8
CC(=O)NC(CCS(C)(=O)=O)C(=O)Nc1ccc(C)c(F)c1 (stereo unspecified)	8.9	10.4	57.0*	9.8	-8.6
CCOC(=O)N/N=C(/C)c1ccc([N+](=O)[O-])o1	6.5	-2.9	83.1*	6.0	-3.3
Cc1ccc(-c2nc(-c3cccnc3)sc2CC(=O)Nc2ccc3nc(C)sc3c2)cc1	x	x	4.2	x	x
Fc1ccccc1NC(=S)N1CCN(c2ccccn2)CC1	x	x	6.6	x	x
CCOCC(=O)Nc1nc2ccc(S(C)(=O)=O)cc2s1	11.3	7.8	10.5	9.4	-10.1
NC(=O)C1C(c2ccccc2)=C1c1ccccc1	-2.6	9.6	56.8*	-0.5	1.9
CCOc1ccc(N(CC(=O)Nc2ccc(OC)cc2)S(C)(=O)=O)cc1	0.6	4.8	47.7*	-7.2	7.2
Cn1cc(Cl)c(C(=O)NC(=S)Nc2sc3c(c2C#N)CCCCC3)n1	x	x	6.0	x	x
CCCCn1nnc(NC(=S)NC(=O)c2ccc(-c3cccc(Cl)c3Cl)o2)n1	x	x	13.9	x	x
CCCS(=O)(=O)n1nc(-c2ccc(OC)cc2)cc1N	-5.5	8.8	27.4*	4.0	-6.5
Clc1ccc(CSc2ncnc3nc[nH]c23)cc1	x	x	6.1	x	x
COCCCNC(=O)CCc1ccc(S(=O)(=O)Nc2ccc(C)cc2)cc1	-19.7	5.8	8.3	-0.1	-3.3
Cc1ccccc1NC(=O)c1cc(S(=O)(=O)N2CCOCC2)ccc1F	x	-0.2	6.6	x	x
CC(C)c1ccc(OCC(=O)Nc2ccc(OC(F)(F)F)cc2)cc1	x	x	34.5*	x	x
O=C(O)C1CCCN(S(=O)(=O)c2ccc(Br)cc2)C1 (stereo unspecified)	5.4	7.2	12.8	-21.2	20.1
CC1CCc2c(C(=O)N3CCN(S(=O)(=O)c4cccs4)CC3)csc2C1 (stereo unspecified)	7.3	1.4	10.0	10.0	-11.7
COC(=O)COC(=O)c1ccc(-n2nnnc2SC)cc1	17.1	3.5	53.7*	-4.8	5.1
O=C(CN1CCN(C(=O)c2ccco2)CC1)Nc1cc(Cl)ccc1Cl	0.8	-1.0	69.1*	11.1	-11.1
CCOCC(=O)N1CCc2ccccc21	-0.2	x	14.5	-10.7	9.0
SMILES	F-actin modifier	Candida biofilm	Measles CPE	sEH inh	sEH activator
CCOC(=O)C(=CNc1ccc2c(c1)nnn2-c1ccc(Cl)cc1)C(=O)OCC	x	x	6.9	x	x
CCOC(=O)c1c(N)sc(C(O)(C(F)(F)F)C(F)(F)F)c1-c1ccccc1	-9.1	82.2*	9.0	-8.2	10.6
Cc1cc(N2CCN(C(=O)c3ccco3)CC2)n2ncnc2n1	9.1	x	3.0	-11.3	11.6
CC(C)CO/C(=N/S(=O)(=O)c1ccccc1)c1ccccc1	-0.9	72.7*	20.9	-13.5	12.4
CCOC(=O)c1cc2sccc2n1CC(=O)N1CCc2ccccc21	21.2	-3.7	24.8	8.0	-7.4
Cc1ccccc1CN1CCNC(=O)C1CC(=O)O (stereo unspecified)	x	28.3*	2.9	x	x
O=C(c1ccco1)N1CCN(C(=O)C2CCCc3c2[nH]c2ccc(Cl)cc32)CC1 (stereo unspecified)	26.3	8.9	81.8*	7.3	-4.2
COc1ccc(S(=O)(=O)NCc2cn3c(C)csc3n2)cc1F	-1.3	21.3*	6.8	-0.7	-0.1
O=c1[nH]c2ccc(Br)cc2c(-c2ccccc2)c1N1CCOCC1	-8.1	1.7	55.5*	-7.9	7.9
CCCNC(=O)CSC1=N/C(=C/c2ccc(F)cc2)C(=O)N1CC	x	x	11.2	x	x
CCOc1ccc(-n2c(C)nnc2SCC(=O)N(CC)CC)cc1	4.1	-0.9	16.6	-13.7	17.3

Screens deposited in PubChem BioAssay by several laboratories.
